In paper PMC11062922 (Nature Chemical Biology, 2023):
Read-outs that look alike come from different tables or passages of the source.

Experiments:
Set-up in all cases: species or system human, MV4-11 + K-562 + COLO205 + SK-N-BE2 + OVCAR-8
NQO2 = conditions: read-out: apparent Kd, n = 1
TGFBR1 = conditions: read-out: apparent Kd; compound concentrations:100 nM and 1000 nM (sheet 'Samples'); n = 1
TGFBR2 = conditions: read-out: apparent Kd; compound concentrations:100 nM and 1000 nM (sheet 'Samples'); n = 1
MAPK9 = conditions: read-out: apparent Kd; compound concentrations: 100 nM and 1000 nM (sheet 'Samples'), CATDS: 1; n = 1
MTHFD1 = conditions: read-out: apparent Kd; compound concentrations:100 nM and 1000 nM (sheet 'Samples'); n = 1
PBK = conditions: read-out: apparent Kd, n = 1
MCM5 = conditions: read-out: apparent Kd; compound concentrations:100 nM and 1000 nM (sheet 'Samples'); n = 1
NLK = conditions: read-out: apparent Kd, n = 1
TNIK = conditions: read-out: apparent Kd, n = 1
MERTK = conditions: read-out: apparent Kd; compound concentrations:100 nM and 1000 nM (sheet 'Samples'); n = 1
NNT = conditions: read-out: apparent Kd, n = 1
MTOR = conditions: read-out: apparent Kd; compound concentrations: 100 nM and 1000 nM (sheet 'Samples'), CATDS: 7.1154294212896999E-2; n = 1
PDGFRB = conditions: read-out: apparent Kd; compound concentrations: 100 nM and 1000 nM (sheet 'Samples'), CATDS: 5.6462124359458001E-2; n = 1
PI4KA = conditions: read-out: apparent Kd; compound concentrations: 100 nM and 1000 nM (sheet 'Samples'), CATDS: 9.2469758478665204E-2; n = 1
PI4KB = conditions: read-out: apparent Kd; compound concentrations: 100 nM and 1000 nM (sheet 'Samples'), CATDS: 6.1584731713773599E-2; n = 1
PIK3C2A = conditions: read-out: apparent Kd; compound concentrations: 100 nM and 1000 nM (sheet 'Samples'), CATDS: 5.5656712709310899E-2; n = 1
PIK3C2B = conditions: read-out: apparent Kd; compound concentrations: 100 nM and 1000 nM (sheet 'Samples'), CATDS: 0.103549921719069; n = 1
PIK3CA = conditions: read-out: apparent Kd; compound concentrations: 100 nM and 1000 nM (sheet 'Samples'), CATDS: 0.27321348763970998; n = 1
PIK3CB = conditions: read-out: apparent Kd; compound concentrations: 100 nM and 1000 nM (sheet 'Samples'), CATDS: 0.12993654601332599; n = 1
PIK3CD = conditions: read-out: apparent Kd, compound concentrations: 100 nM and 1000 nM (sheet 'Samples'), n = 1
PIK3CG = conditions: read-out: apparent Kd; compound concentrations: 100 nM and 1000 nM (sheet 'Samples'), CATDS: 0.28339263062776299; n = 1
PRKDC = conditions: read-out: apparent Kd; compound concentrations: 100 nM and 1000 nM (sheet 'Samples'), CATDS: 5.8127762202415202E-2; n = 1
MAPK14 = conditions: read-out: apparent Kd, n = 1
PIK3C3 = conditions: read-out: apparent Kd; compound concentrations:100 nM and 1000 nM (sheet 'Samples'); n = 1
STK16 = conditions: read-out: apparent Kd; compound concentrations:100 nM and 1000 nM (sheet 'Samples'); n = 1
NEK9 = conditions: read-out: apparent Kd; compound concentrations: 100 nM and 1000 nM (sheet 'Samples'), CATDS: 1; n = 1
MYLK3 = conditions: read-out: apparent Kd; compound concentrations: 100 nM and 1000 nM (sheet 'Samples'), CATDS: 0.35775008511520401; n = 1
T10 = test system: T1, T10; conditions: read-out: apparent Kd; compound concentrations: 100 nM and 1000 nM (sheet 'Samples'), CATDS: 0.30543908388735203; n = 1
T1 construct: gene NAT10

TTK = conditions: read-out: apparent Kd; compound concentrations: 100 nM and 1000 nM (sheet 'Samples'), CATDS: 0.34120640497056598; n = 1
RIOK2 = conditions: read-out: apparent Kd; compound concentrations: 100 nM and 1000 nM (sheet 'Samples'), CATDS: 0.53784196223168101; n = 1
NQO1 = conditions: read-out: apparent Kd; compound concentrations: 100 nM and 1000 nM (sheet 'Samples'), CATDS: 1; n = 1
STK4 = conditions: read-out: apparent Kd; compound concentrations: 100 nM and 1000 nM (sheet 'Samples'), CATDS: 0.289467796660549; n = 1
MAPKAPK2 = conditions: read-out: apparent Kd, compound concentrations: 100 nM and 1000 nM (sheet 'Samples'), n = 1
[1] = compound concentrations:100 nM and 1000 nM (sheet 'Samples')
[2] = compound concentrations: 100 nM and 1000 nM (sheet 'Samples'), CATDS: 1

In the case of `Cc1ccc(-c2cc(-c3c[nH]nc3-c3ccccn3)ccn2)cc1` [GW684088X], the potency estimated from few doses (NQO2; [1]) is reported as 741 nM, the potency estimated from few doses (TGFBR1) is reported as 490 nM and the potency estimated from few doses (TGFBR2) is reported as 2230 nM.
`COC(=O)c1c(-c2ccccc2)c2cc(Br)ccc2c(=O)n1Cc1ccc(S(C)(=O)=O)cc1` [TPKI-100] was tested, and the potency estimated from few doses (MAPK9) was 1460 nM.
Work on `CCNC(=O)[C@@H]1CCCN2C(=O)CC[C@H](NC(=O)[C@H](Cc3ccc(OP(=O)(O)O)cc3)NC(C)=O)C(=O)N12` [RO0325851-000] yielded a potency estimated from few doses (MTHFD1) of 1840 nM.
`Cn1ncc2cc(-c3cnc(N)c(Cl)c3N3CCC4(CCNC4=O)CC3)ccc21` [CCT251921] showed a potency estimated from few doses (PBK; [1]) of 1570 nM.
With `COc1cccc(-c2ccc3c(NC(=O)C4CC4)n[nH]c3n2)c1` [SB-710903] the potency estimated from few doses (MCM5) was 2020 nM, the potency estimated from few doses (NLK; [1]) was 1900 nM and the potency estimated from few doses (TNIK; [1]) was 1640 nM.
`CS(=O)(=O)CCNCc1nc(-c2ccc3ncnc(Nc4ccc(F)c(Cl)c4)c3c2)cs1.Cl` [GW461104A] showed a potency estimated from few doses (MERTK) of 1190 nM and a potency estimated from few doses (NNT; [1]) of 1740 nM.
`COc1ccc(-c2cc3c(C)nc(N)nc3n([C@H]3CC[C@H](O)CC3)c2=O)cn1` [PFE-PKIS_40] gave a potency estimated from few doses (MTOR) of 382 nM, a potency estimated from few doses (PDGFRB) of 1550 nM and a potency estimated from few doses (PI4KA) of 96.5 nM. The potency estimated from few doses (PI4KB) was 875 nM, the potency estimated from few doses (PIK3C2A) was 1720 nM and the potency estimated from few doses (PIK3C2B) was 55.7 nM. The potency estimated from few doses (PIK3CA) was 1.69 nM, the potency estimated from few doses (PIK3CB) was 19.7 nM and the potency estimated from few doses (PIK3CD; CATDS: 0.40484446782600397) was 0.817 nM. It also gave a potency estimated from few doses (PIK3CG) of 1.57 nM and a potency estimated from few doses (PRKDC) of 1260 nM.
Molecule `Nc1n[nH]c2ncc(-c3ccccc3)cc12` [SB-517081_KCGS] has a potency estimated from few doses (MAPK14; [1]) of 1590 nM, a potency estimated from few doses (PIK3C3) of 1320 nM and a potency estimated from few doses (STK16) of 1630 nM.
In the case of `Cn1cnc2c(N)ncnc21` [SKF-97623], the potency estimated from few doses (NQO2; [2]) is reported as 1300 nM.
With `COc1cc(Nc2ncc3c(C)nc(-c4cccc(Oc5ccccc5)c4)n3n2)cc(OC)c1OC` [GW861893X] the potency estimated from few doses (NEK9) was 584 nM.
Molecule `COc1ccc(-c2oc3ncnc(N)c3c2-c2ccc(NC(=O)Nc3cc(C(F)(F)F)ccc3F)cc2)cc1.Cl` [GW768505A] has a potency estimated from few doses (MYLK3) of 1430 nM, a potency estimated from few doses (T10) of 1970 nM and a potency estimated from few doses (TTK) of 1570 nM.
With `Fc1cccc(COc2ccc(Nc3ncnc4sc(-c5cccs5)cc34)cc2Cl)c1` [GW684626B] the potency estimated from few doses (NNT; [1]) was 1210 nM.
For `COc1c(C(N)=O)cc(-c2ccc(Cl)cc2)cc1-c1ccc(S(N)(=O)=O)cc1` [GSK711701A], the potency estimated from few doses (NQO2; [2]) was 1490 nM.
`Cl.Cl.Cl.N#Cc1ccc(CCNc2nccc(-c3cccc(CN4CCNCC4)c3)n2)cc1.N#Cc1ccc(CCNc2nccc(-c3cccc(CN4CCNCC4)c3)n2)cc1` [GSK2137462A] gave a potency estimated from few doses (PBK; compound concentrations: 100 nM and 1000 nM (sheet 'Samples'), CATDS: 0.354579243895072) of 1350 nM and a potency estimated from few doses (PIK3CD; CATDS: 0.84763293051447697) of 134 nM.
`COc1cccc(-n2nc(C)c3c(N/N=C(\C)c4ccncc4)ncnc32)c1` [GW809885X] showed a potency estimated from few doses (NNT; compound concentrations: 100 nM and 1000 nM (sheet 'Samples'), CATDS: 0.46713303896147801) of 1600 nM and a potency estimated from few doses (RIOK2) of 1200 nM.
In the case of `COC(=O)Nc1nc2cc(Oc3ccc(NC(=O)Nc4cccc(C(=O)O)c4)cc3)ccc2[nH]1.Cl` [GW701427A], the potency estimated from few doses (NQO1) is reported as 1010 nM.
Molecule `FC(F)(F)c1ccc(-c2cc(-c3c[nH]nc3-c3ccccn3)ccn2)cc1` [GW599550X] has a potency estimated from few doses (NQO2; [1]) of 1070 nM and a potency estimated from few doses (TGFBR1) of 1520 nM.
`O=C(Nc1n[nH]c2cc(-c3cccc(F)c3F)ccc12)C1CC1` [SB-733894] gave a potency estimated from few doses (NLK; compound concentrations: 100 nM and 1000 nM (sheet 'Samples'), CATDS: 0.29749178894258499) of 1860 nM, a potency estimated from few doses (STK4) of 1990 nM and a potency estimated from few doses (TNIK; compound concentrations: 100 nM and 1000 nM (sheet 'Samples'), CATDS: 0.457886576185151) of 808 nM.
Molecule `CCS(=O)(=O)c1ccc(OC)c(Nc2nccc(-c3c(-c4cccc(NC(=O)c5c(F)cccc5F)c4)nn4ncccc34)n2)c1` [GSK326180A] has a potency estimated from few doses (MAPKAPK2; CATDS: 1) of 1390 nM.
With `c1cc(-c2cnn3nc(N4CCOCC4)ccc23)nc(NC2CC2)n1` [GW708336X] the potency estimated from few doses (NQO1) was 1540 nM.
`COc1cccc(-c2cc(-c3c[nH]nc3-c3ccccn3)ccn2)c1` [GW680338X] was tested, and the potency estimated from few doses (NQO2; [1]) was 424 nM.
`O=c1[nH]c2cc(Nc3ccc(F)cc3F)ccc2n1CC1CCCCC1` [BI00601000] gave a potency estimated from few doses (MAPK14; compound concentrations: 100 nM and 1000 nM (sheet 'Samples'), CATDS: 0.69333991182184596) of 27.6 nM and a potency estimated from few doses (MAPKAPK2; CATDS: 0.39097535171865) of 97.2 nM.
